Source: ChEMBL document CHEMBL1157539, “Thousands of chemical starting points for antimalarial lead identification” (Nature, 2010)

Assays:
Type in all cases: functional
[1] = tested on: Plasmodium falciparum; test: GSK_TCMDC: Inhibition of Plasmodium falciparum 3D7 in whole red blood cells, using parasite LDH activity as an index of growth. Test compounds present at 2uM
[2] = tested on: Plasmodium falciparum; test: GSK_TCMDC: Inhibition of Plasmodium falciparum Dd2 in whole red blood cells, using parasite LDH activity as an index of growth. Test compounds present at 2uM
[3] = tested on: HepG2; test: GSK_TCMDC: Percent inhibition of human HepG2 cell line. Test compounds present at 10uM.

SMILES: CC(Oc1c(C2CCN(CCCCNC(=O)c3ccc(-c4ccc(C#N)cc4)cc3)CC2)ccc2c1CCCC2)C(N)=O (stereo unspecified)
- Inhibition [1]: 100%
- Inhibition [2]: 83%
- Inhibition [3]: 41%

SMILES: CC(C)NCc1ccc(-c2cccc(-c3nc4cc(F)ccc4[nH]3)c2)cc1.O=C(O)C(F)(F)F
- Inhibition [1]: 100%
- Inhibition [2]: 96%
- Inhibition [3]: 14%

SMILES: Cc1ccc(-c2nc(N3CCN(C(=O)c4ccco4)CC3)c3ccccc3n2)cc1
- Inhibition [1]: 90%
- Inhibition [2]: 75%
- Inhibition [3]: 0%

SMILES: CN1CCCN(Cc2ccc(-c3cccc(NC(=O)c4ccc(F)cc4)c3)cc2)CC1.O=C(O)C(F)(F)F
- Inhibition [1]: 89%
- Inhibition [2]: 8%
- Inhibition [3]: 29%

SMILES: COc1ccc(OCCON)cc1.Cl
- Inhibition [1]: 98%
- Inhibition [2]: 0%
- Inhibition [3]: 0%

SMILES: Cc1ccc(F)cc1S(=O)(=O)Nc1ccc(CCN2CCC(N3CCCCC3)CC2)cc1
- Inhibition [1]: 99%
- Inhibition [2]: 15%
- Inhibition [3]: 25%

SMILES: Cl.O=C(/C=C/c1ccc(F)cc1)NC1CCC(CCN2CCc3ccc(-n4cccn4)cc3CC2)CC1 (stereo unspecified)
- Inhibition [1]: 89%
- Inhibition [2]: 16%
- Inhibition [3]: 23%

SMILES: COc1ccc2nc(SC(C)C(=O)c3c[nH]c4ccccc34)[nH]c2c1 (stereo unspecified)
- Inhibition [1]: 100%
- Inhibition [2]: 98%
- Inhibition [3]: 0%

SMILES: COc1ccc(NC(=O)/C=C/c2ccccc2Cl)cc1OCCN1CCC(O)(c2ccc(Cl)c(C(F)(F)F)c2)CC1.Cl
- Inhibition [1]: 100%
- Inhibition [2]: 9%
- Inhibition [3]: 37%

SMILES: COc1ccc(C(=O)NCCCCN2CCC(c3ccc4c(c3OC)CCCC4)CC2)cc1-c1ccc(C(F)(F)F)cc1
- Inhibition [1]: 100%
- Inhibition [2]: 56%
- Inhibition [3]: 67%

SMILES: CC(C)(C)OC(=O)[C@H](CC(N)=O)NC(=O)c1ccc(-c2ccc(-c3nc4cc(C(F)(F)F)ccc4[nH]3)s2)cc1
- Inhibition [1]: 94%
- Inhibition [2]: 88%
- Inhibition [3]: 62%

SMILES: Cc1nn(-c2ccccc2)c2c1C(c1ccc(C(C)C)cc1)N1C(=N2)N(Cc2ccccc2)c2ccccc21 (stereo unspecified)
- Inhibition [1]: 95%
- Inhibition [2]: 37%
- Inhibition [3]: 7%

SMILES: O=C(Cc1ccc(F)cc1)NC1CCN(c2ccnc3cc(Cl)ccc23)C1.O=C(O)C(F)(F)F (stereo unspecified)
- Inhibition [1]: 99%
- Inhibition [2]: 85%
- Inhibition [3]: 0%

SMILES: O=C(Nc1cccc(CN2CCCN(Cc3ccc(O)cc3)CC2)c1)c1cccc(C(F)(F)F)c1.O=C(O)C(F)(F)F
- Inhibition [1]: 100%
- Inhibition [2]: 71%
- Inhibition [3]: 9%

SMILES: NC1CCN(Cc2cccc(-c3ccc(-c4nc5ccccc5[nH]4)s3)c2)C1.O=C(O)C(F)(F)F (stereo unspecified)
- Inhibition [1]: 100%
- Inhibition [2]: 62%
- Inhibition [3]: 36%

SMILES: Cc1cc2nc(-c3cc(Br)ccc3O)c(-c3cc(Br)ccc3O)nc2cc1C
- Inhibition [1]: 96%
- Inhibition [2]: 12%
- Inhibition [3]: 2%

SMILES: COc1ccc(Cn2cncc2CN(CCC(C)C)C(=O)c2ccc(Cl)nc2Cl)cc1.O=C(O)C(F)(F)F
- Inhibition [1]: 87%
- Inhibition [2]: 61%
- Inhibition [3]: 19%

SMILES: COc1cccc(C(=O)Nc2nonc2-c2ccc(OC)c(OC)c2)c1
- Inhibition [1]: 97%
- Inhibition [2]: 50%
- Inhibition [3]: 7%

SMILES: COc1cccc(-c2csc(C(=O)NCC3CCN(Cc4ccc(C(C)(C)C)cc4)C3)c2)c1.O=C(O)C(F)(F)F (stereo unspecified)
- Inhibition [1]: 95%
- Inhibition [2]: 10%
- Inhibition [3]: 30%

SMILES: COc1ccc(S(=O)(=O)N2CCC3(CC2)OCC(=O)NC3c2ccc(Cl)c(Cl)c2)cc1 (stereo unspecified)
- Inhibition [1]: 91%
- Inhibition [2]: 44%
- Inhibition [3]: 0%

SMILES: CCc1cn2c3c(cc(C(=O)N[C@@H](Cc4ccccc4)[C@H](O)CNC(C)(C)CCCC(C)C)cc13)N(C)S(=O)(=O)C2.O=CO
- Inhibition [1]: 98%
- Inhibition [2]: 98%
- Inhibition [3]: 71%

SMILES: Cc1onc(-c2ccccc2Cl)c1C(=O)Nc1cc(Cl)c(Cl)cc1Cl
- Inhibition [1]: 90%
- Inhibition [2]: 57%
- Inhibition [3]: 3%

SMILES: COc1cccc(CN2Cc3ccccc3OC3(CCN(Cc4c[nH]c5cnccc45)CC3)C2)c1.O=C(O)C(F)(F)F
- Inhibition [1]: 83%
- Inhibition [2]: 83%
- Inhibition [3]: 39%

SMILES: Nc1cccc(CNCc2ccc(-c3cccc(-c4nc5cc(F)ccc5[nH]4)c3)cc2)c1.O=C(O)C(F)(F)F
- Inhibition [1]: 100%
- Inhibition [2]: 94%
- Inhibition [3]: 36%

SMILES: Cc1ccc(Nc2nc(C)cc(NC3CCCC3)n2)cc1
- Inhibition [1]: 100%
- Inhibition [2]: 89%
- Inhibition [3]: 33%

SMILES: CCC(C)NC(=O)CN1CN(c2ccccc2)C2(CCN(C(=O)c3ccc4ccccc4c3)CC2)C1=O (stereo unspecified)
- Inhibition [1]: 95%
- Inhibition [2]: 78%
- Inhibition [3]: 0%

SMILES: COc1ccc(-c2cccc(NC(=O)c3ccc(Cl)cc3)c2)cc1CNC(C)C.O=C(O)C(F)(F)F
- Inhibition [1]: 100%
- Inhibition [2]: 44%
- Inhibition [3]: 53%
